ALOX15B inhib – qHTS Assay for Inhibitors of 15-hLO-2 (15-human lipoxygenase 2); 110,000 compounds, 0.56% hits; Potency, µM (top dose mostly 57.1 µM), without a hit: at the top dose activity change, negative = inhibition, actives largely listed as inhibitors; purified 15hLO-2, xylenol orange hydroperoxide absorbance; Polyunsaturated fatty acid lipoxygenase ALOX15B (Homo sapiens), O15296; note: potency is the fitted concentration of half-maximal effect; nearly all actives have a fitted effect of over 60% in size
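Purified human 15hLO-2 (50 nM final) preincubated with compounds 15 min at room temperature in 25 mM Hepes pH 7.5, 0.01% Triton X-100, then 45 uM arachidonic acid added for 90 min; hydroperoxide detected via ferrous/xylenol orange, 573/405 nm absorbance ratio.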
ALOX12 inhib – qHTS Assay for Inhibitors of 12-hLO (12-human lipoxygenase) | AID 1452, 2008 | 150,000 compounds, 0.12% hits | purified 12-hLO, xylenol orange hydroperoxide absorbance | Potency, µM (titrated, usually from 57.1 µM), inactives show at the highest dose activity change, negative = inhibition, hits mostly inhibitors; note: potency is the fitted concentration of half-maximal effect; nearly all actives have a fitted effect of over 55% in size
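Lipoxygenase turnover measured by absorbance at 573 and 405 nm after Fe-XO development. Human 12hLO 150 nM, arachidonate 40 uM, pH 7.0 Hepes buffer with detergent; 15 min compound preincubation, 30 min reaction.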
IMPase Li inh – qHTS Assay for Identifying the Cell-Membrane Permeable IMPase Inhibitors: Potentiation with Lithium | CHO-M1 cells, IP1 TR-FRET (IP-One), carbachol + lithium | Potency, µM (doses to about 59.4 µM), inactives show at the top dose activity, negative = IMPase inhibition, usual class: inhibitors | 210,000 compounds, 0.35% hits | AID 1457, 2008;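 note: IP1 builds up when IMPase is blocked and the TR-FRET signal falls; potency is the fitted concentration of half-maximal effect; plate controls were basal vehicle for no effect and high inhibitor control for full effect; nearly all actives have a fitted effect of over 50% in size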
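IP1 accumulation measured by competitive TR-FRET in lysed CHO-M1 cells after 30 min compound exposure at 37C, with a small lithium addition to potentiate weak responses. Hill-equation AC50 from ratio and donor-channel data.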
PNC assembly inh – High Content Assay for Compounds that inhibit the Assembly of the Perinucleolar Compartment | PC3M PTB-GFP, PNC prevalence imaging, 16 h; stronger effect = lower value | activity change (PNC), negative = inhibition, % at 10 µM | 140,000 compounds, 3.1% hits | AID 2417, 2010;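 active = readout at or below -70, meaning at least 70% loss of cells showing the perinucleolar compartment, a nuclear body marking cancer cells; inconclusive = readout between -30 and a set limit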;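 note: plate controls were DMSO wells for no effect and camptothecin positive control wells for full effect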
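Read-out is percentage of cells bearing a perinucleolar compartment, from automated 20x imaging of fixed, Hoechst-stained PC3M PTB-GFP cells. Cells were seeded 4 h, then exposed 16 h to compound (23 nl of library stock) in duplicate plates.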
HPGD block – qHTS Assay for Inhibitors of HPGD (15-Hydroxyprostaglandin Dehydrogenase); 15-hydroxyprostaglandin dehydrogenase [NAD(+)] (Homo sapiens), P15428; Potency, µM, for the others: at the top dose activity change, negative = inhibition, actives largely listed as inhibitors; purified HPGD, NADH fluorescence kinetic, PGE2 substrate; AID 894, 2007; 150,000 compounds, 4.3% hits; active = well fitted inhibition curve with a large enough effect, not every such curve was filed as active; inconclusive = small, poorly fitted or top-dose-only effect, or another doubt; inactive = no such curve, though single readings can be large or run the other way; note: potency is the fitted concentration of half-maximal effect
Target sequence (P15428 whole entry, looked up): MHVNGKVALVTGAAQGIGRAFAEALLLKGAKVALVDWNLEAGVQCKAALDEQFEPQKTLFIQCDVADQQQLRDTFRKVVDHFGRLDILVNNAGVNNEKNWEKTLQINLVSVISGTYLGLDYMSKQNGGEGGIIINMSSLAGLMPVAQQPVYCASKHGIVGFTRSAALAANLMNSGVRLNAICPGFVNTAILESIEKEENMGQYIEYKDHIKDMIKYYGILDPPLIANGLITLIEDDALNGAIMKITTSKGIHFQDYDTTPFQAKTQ
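20 nM HPGD preincubated 15 min at room temperature with compound in 50 mM Tris-HCl pH 8, 0.01% Tween 20. Started with 1 mM NAD+ and 30 uM prostaglandin E2; NADH fluorescence (360/450 nm) read 5 times over 30-s intervals, last minus first.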
IMPase inh – qHTS Assay for Identifying the Cell-Membrane Permeable IMPase Inhibitors | 120,000 tested, under 10 active | inhibition (IP1 accumulation), % at 46.1 µM | CHO-M1 cells, IP1 accumulation, HTRF TR-FRET ratio; active = well fitted curve in the direction sought with a large enough effect in the signal ratio, not every such curve was filed as active; inconclusive = small, poorly fitted or top-dose-only effect, or a change in a side signal; inactive = no such curve, though single readings can be large or run the other way; the % refers to the signal ratio;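 note: cells stimulated with carbachol in lithium chloride buffer; plate controls were DMSO basal wells for no effect and reference inhibitor wells for full effect; higher means more IMPase inhibition seen as more IP1 and lower FRET ratio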
Target sequence (P97697 whole entry, looked up): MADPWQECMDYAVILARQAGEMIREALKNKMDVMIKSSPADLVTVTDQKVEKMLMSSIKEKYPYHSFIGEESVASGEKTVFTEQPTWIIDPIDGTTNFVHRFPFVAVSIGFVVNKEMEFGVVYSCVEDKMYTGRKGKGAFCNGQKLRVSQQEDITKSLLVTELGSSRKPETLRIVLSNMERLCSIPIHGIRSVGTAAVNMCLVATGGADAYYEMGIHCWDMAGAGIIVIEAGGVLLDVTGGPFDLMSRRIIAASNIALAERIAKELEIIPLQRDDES
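CHO-M1, 2000 cells/well, cultured 16–30 h; cpd up to 46 uM; carbachol (50 uM solution, stimulation buffer w/ 50 mM LiCl, pH 7.4), 30 min 37C; IP-One TR-FRET, 10 min RT; Ex 320/Em 665, 620; Hill-fit AC50.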
An asterisk follows results filed as active; ? = inconclusive; nt = no result shown; [ ] = another dose, or the depositor's remark. Hits are enriched below; roughly 5.3% of the tested compounds scored in any of these assays. Unless noted, calls come from the whole dose curve; as a rule, active = well fitted curve in the direction sought with a large enough effect; inconclusive = small, poorly fitted or top-dose-only effect, or another doubt; inactive = no such curve, though single readings can be large; an effect the other way counts as inactive or inconclusive. Unless noted, % is set by controls: 0 for no effect and ±100 for the full control effect.

SMILES	ALOX15B inhib	ALOX12 inhib	IMPase Li inh	PNC assembly inh	HPGD block	IMPase inh
CCOC(=O)c1c(-c2ccc(C)o2)csc1NC(=O)COC(=O)c1cccs1	nt	?	13%	?	22µM*	-5
O=c1cc(-c2ccccc2)oc2cc(O)c(O)cc12	?	?	1%	nt	18µM*	nt
CC(C)(C)NC(=S)NNC(=O)c1ccncc1	nt	4%	5%	-114*	13µM*	nt
COc1ccc(C2=NOC(CN3C(=O)c4ccccc4S3(=O)=O)C2)cc1 (stereo not drawn)	-3%	-1%	4%[38.3 µM]	-23	25µM*	-3
CCN(CC)S(=O)(=O)c1cccc(C(=O)N/N=C/c2ccc(O)c(O)c2O)c1	nt	-1%	25%	12	25µM*	nt
C=C(C)C(=O)OCCCCCCCCCC	3%	-2%	-12%	nt	-6%	nt
Cc1cccc(/C=C/c2nc3ccccc3c(=O)[nH]2)c1	nt	nt	5%	nt	nt	nt
COc1ccccc1CNC(=O)c1cccc(-c2ccccc2OC)n1	-6%[0.0915 µM]	1%[0.00818 µM]	7%	nt	7.9µM*	nt
Cc1cc(NCc2ccccc2)n2ncnc2n1	nt	nt	1%	nt	nt	nt
O=C(CSc1nc2ccccc2c(=O)n1-c1ccccc1Cl)Nc1cccc(S(=O)(=O)N2CCOCC2)c1	nt	-3%	-4%	?	-6%	nt
CCN(CC)c1nc2n(c(=S)n1)CCS2	-4%	4%	3%[38.3 µM]	-88*	-13%	2
Cc1cccc2cc(CNC3CCCC3)c(Cl)nc12	nt	nt	3%	nt	nt	nt
c1nc2nc3c(c(N4CCOCC4)n2n1)CCCC3	-4%	-2%	-13%[38.3 µM]	-107*	-12%	-3
CC(C)OCC1CC(CC(=O)NC(=S)Nc2cccc([N+](=O)[O-])c2)C(=O)O1 (stereo not drawn)	nt	0%	9%	-100*	-12%	-8
CCN1/C(=C2\SC(=S)N(Cc3ccccc3)C2=O)Sc2ccccc21	nt	5%	3%	?	-15%	1
COc1ccc(NCc2nnc(SCC(=O)NCc3ccccc3)n2-c2ccccc2OC)cc1	nt	-11%	21%	-106*	2%	12
CN(C)S(=O)(=O)c1cccc(-c2nn(-c3ccccc3)cc2/C=C2\SC(=S)NC2=O)c1	nt	-8%	14%	31	16µM*	13
Cc1cc(Nc2cc(F)ccc2C)n2ncnc2n1	-4%	7%	31%[38.3 µM]	-2	-19%	4
COc1ccc(OC)c(/C(O)=C/C(=O)C(=O)Nc2ccccc2OC)c1	-9%	0%	13%[38.3 µM]	-9	-24%	-10
CCC(=O)c1ccc(N2CCC(C)CC2)c(F)c1	nt	nt	7%	nt	nt	nt
COc1ccc(/C(C)=N/N=C(\C)c2ccc(OC)cc2OC)c(OC)c1	nt	-2%	-3%	7	1%	nt
O=C(NC1CCCC1)c1cnc2n(c1=O)CCS2	nt	-2%	20%[38.3 µM]	-26	35µM*	6
CCC(C)NC(=O)c1cc(-c2ccc(OC)cc2)on1 (stereo not drawn)	-2%	6%	30%[38.3 µM]	-3	-15%	-4
COc1cccc(N2C(=O)c3ccncc3C2=O)c1	-11%	-5%	-11%[38.3 µM]	-7	-14%	8
Clc1cccc(-c2cc3nc4c(c(N5CCN(c6cnccn6)CC5)n3n2)CCCC4)c1	nt	-4%	19%	-100*	?	-3
SMILES	ALOX15B inhib	ALOX12 inhib	IMPase Li inh	PNC assembly inh	HPGD block	IMPase inh
COC(=O)c1c(NC(C)=O)sc2c1CCCC2	10%	-3%	-8%[38.3 µM]	34	-23%	5
COC(=O)C(CC(C)C)NC(=O)CSc1nc(-c2ccccc2)c(C#N)c(=O)[nH]1 (stereo not drawn)	-7%	-1%	8.9µM*	7	-26%	?
CCN(CC)S(=O)(=O)c1ccc(C(=O)Oc2cc(C)[nH]c(=O)c2[N+](=O)[O-])cc1	nt	nt	1%	nt	nt	nt
COC(=O)c1c(C)oc2ccc(OC(=O)c3cccs3)cc12	4%	-4%	18%[38.3 µM]	25	-18%	12
Cc1cccc(NC(=S)Nc2ccc(N3CCOCC3)cc2)c1C	nt	-6%	-6%	-25	?	9
CCSc1ccccc1C(=O)NCc1ccc2c(c1)OCO2	-6%	-10%	-2%[38.3 µM]	?	1.4µM*	4
O=C(c1sc2cc([N+](=O)[O-])ccc2c1Cl)N1CCOCC1	nt	-1%	4%	13	16µM*	nt
CCN(CC)C(=O)c1ccc(C(=O)c2c(C)cc(C)cc2C)cc1	2%	3%	56%[38.3 µM]	?	14µM*	7
O=C(c1cccnc1)c1cccnc1	nt	-3%	2%	-124*	-15%	nt
S=C(Nc1ccccc1)Nn1cnnc1	nt	3%	-3%	0	14µM*	nt
CCOc1ccc2[nH]c(=O)c(CN(Cc3ccco3)Cc3nnnn3Cc3ccccc3)cc2c1	6%	-16%	24%[38.3 µM]	-17	?	9
COc1ccc(CNC(=S)Nc2ccccc2C)cc1	-23%	-8%	24%[38.3 µM]	?	-27%	?
CCOC(=O)c1sc2nc(C3CC3)cc(-c3ccc(OC)cc3)c2c1N	14%	2%	-28%[38.3 µM]	?	?	-13
Cc1nc2cc(NC(=O)N3CCCCC3)ccc2n1C	nt	0%	8%	-119*	-22%	0
CCN(CC)S(=O)(=O)c1cccc(C(=O)c2c(C)cc3ccccn23)c1	nt	-7%	14%	-94*	-18%	nt
COC(=O)c1cc(O)c(OCc2ccccc2)c(O)c1	-5%	-3%	17%[38.3 µM]	-85*	?	-1

Source: PubChem BioAssay
